Laboratory results published in the supplement of paper PMC4466140.

molecular target: AgAbp1; experiment: SPOT peptide array binding signal intensity (averaged, normalized) (arbitrary units (background-subtracted, floor 0; scale differs between SH3 domains)); higher = stronger binding of the SH3 domain to the peptide
Method: (§1)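 GST-tagged SH3 domains from S. cerevisiae (Sc), A. gossypii (Ag), C. albicans (Ca) and S. pombe (Sp) were incubated at 10 ug/ml overnight at 4 C on cellulose SPOT membranes carrying 292 synthetic 15-mer peptides mined from the S. cerevisiae proteome (cysteines replaced by serines). Binding was detected with anti-GST antibody, HRP secondary and chemiluminescence, quantified with Genespotter, and reported as normalized spot intensities averaged over biological replicates.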

Binder | SPOT peptide array binding signal intensity
TKIRRRPQQPLTDFT | 21

molecular target: AgBbc1; experiment: as above
Method: as §1

Binder | SPOT peptide array binding signal intensity
TKIRRRPQQPLTDFT | 109

molecular target: AgBem1-D1; experiment: as above
Method: as §1

Binder | SPOT peptide array binding signal intensity
TKIRRRPQQPLTDFT | 32

molecular target: AgBzz1-D1; experiment: as above
Method: as §1

Binder | SPOT peptide array binding signal intensity
TKIRRRPQQPLTDFT | 42.5

molecular target: AgBzz1-D2; experiment: as above
Method: as §1

Binder | SPOT peptide array binding signal intensity
TKIRRRPQQPLTDFT | 82

molecular target: AgCyk3; experiment: as above
Method: as §1

Binder | SPOT peptide array binding signal intensity
TKIRRRPQQPLTDFT | 2

molecular target: AgFus1; experiment: as above
Method: as §1

Binder | SPOT peptide array binding signal intensity
TKIRRRPQQPLTDFT | 150

molecular target: AgHof1; experiment: as above
Method: as §1

Binder | SPOT peptide array binding signal intensity
TKIRRRPQQPLTDFT | 39.8

molecular target: AgHse1; experiment: as above
Method: as §1

Binder | SPOT peptide array binding signal intensity
TKIRRRPQQPLTDFT | 61.5

molecular target: AgLsb1; experiment: as above
Method: as §1

Binder | SPOT peptide array binding signal intensity
TKIRRRPQQPLTDFT | 22

molecular target: AgLsb4; experiment: as above
Method: as §1

Binder | SPOT peptide array binding signal intensity
TKIRRRPQQPLTDFT | 18

molecular target: AgMyo5; experiment: as above
Method: as §1

Binder | SPOT peptide array binding signal intensity
TKIRRRPQQPLTDFT | 0.5

molecular target: AgNbp2; experiment: as above
Method: as §1

Binder | SPOT peptide array binding signal intensity
TKIRRRPQQPLTDFT | 6

molecular target: AgRvs167; experiment: as above
Method: as §1

Binder | SPOT peptide array binding signal intensity
TKIRRRPQQPLTDFT | 2.33

molecular target: AgSho1; experiment: as above
Method: as §1

Binder | SPOT peptide array binding signal intensity
TKIRRRPQQPLTDFT | 3

molecular target: AgSla1-D1-D2; experiment: as above
Method: as §1

Binder | SPOT peptide array binding signal intensity
TKIRRRPQQPLTDFT | 12.5

molecular target: AgSla1-D3; experiment: as above
Method: as §1

Binder | SPOT peptide array binding signal intensity
TKIRRRPQQPLTDFT | 3.5

molecular target: CaAbp1-D1; experiment: as above
Method: as §1

Binder | SPOT peptide array binding signal intensity
TKIRRRPQQPLTDFT | 276

molecular target: CaAbp1-D2; experiment: as above
Method: as §1

Binder | SPOT peptide array binding signal intensity
TKIRRRPQQPLTDFT | 158

molecular target: CaBbc1; experiment: as above
Method: as §1

Binder | SPOT peptide array binding signal intensity
TKIRRRPQQPLTDFT | 518

molecular target: CaBem1-D1; experiment: as above
Method: as §1

Binder | SPOT peptide array binding signal intensity
TKIRRRPQQPLTDFT | 13

molecular target: CaBzz1-D1; experiment: as above
Method: as §1

Binder | SPOT peptide array binding signal intensity
TKIRRRPQQPLTDFT | 137

molecular target: CaBzz1-D2; experiment: as above
Method: as §1

Binder | SPOT peptide array binding signal intensity
TKIRRRPQQPLTDFT | 147

molecular target: CaCyk3; experiment: as above
Method: as §1

Binder | SPOT peptide array binding signal intensity
TKIRRRPQQPLTDFT | 76

molecular target: CaFus1; experiment: as above
Method: as §1

Binder | SPOT peptide array binding signal intensity
TKIRRRPQQPLTDFT | 338

molecular target: CaHof1; experiment: as above
Method: as §1

Binder | SPOT peptide array binding signal intensity
TKIRRRPQQPLTDFT | 0.25

molecular target: CaHse1; experiment: as above
Method: as §1

Binder | SPOT peptide array binding signal intensity
TKIRRRPQQPLTDFT | 6.5

molecular target: CaLsb1; experiment: as above
Method: as §1

Binder | SPOT peptide array binding signal intensity
TKIRRRPQQPLTDFT | ≤ 0

molecular target: CaLsb4; experiment: as above
Method: as §1

Binder | SPOT peptide array binding signal intensity
TKIRRRPQQPLTDFT | 22.5

molecular target: CaMyo5; experiment: as above
Method: as §1

Binder | SPOT peptide array binding signal intensity
TKIRRRPQQPLTDFT | 1.5

molecular target: CaNbp2; experiment: as above
Method: as §1

Binder | SPOT peptide array binding signal intensity
TKIRRRPQQPLTDFT | 48.5

molecular target: CaRvs167; experiment: as above
Method: as §1

Binder | SPOT peptide array binding signal intensity
TKIRRRPQQPLTDFT | 2.67

molecular target: CaRvs167-3; experiment: as above
Method: as §1

Binder | SPOT peptide array binding signal intensity
TKIRRRPQQPLTDFT | 15.5

molecular target: CaSho1; experiment: as above
Method: as §1

Binder | SPOT peptide array binding signal intensity
TKIRRRPQQPLTDFT | 38

molecular target: CaSla1-D1-D2; experiment: as above
Method: as §1

Binder | SPOT peptide array binding signal intensity
TKIRRRPQQPLTDFT | 24

molecular target: CaSla1-D3; experiment: as above
Method: as §1

Binder | SPOT peptide array binding signal intensity
TKIRRRPQQPLTDFT | 0.5

molecular target: ScAbp1; experiment: as above
Method: as §1

Binder | SPOT peptide array binding signal intensity
TKIRRRPQQPLTDFT | 25

molecular target: ScBbc1; experiment: as above
Method: as §1

Binder | SPOT peptide array binding signal intensity
TKIRRRPQQPLTDFT | 63.5

molecular target: ScBem1-D1; experiment: as above
Method: as §1

Binder | SPOT peptide array binding signal intensity
TKIRRRPQQPLTDFT | 10

molecular target: ScBzz1-D1; experiment: as above
Method: as §1

Binder | SPOT peptide array binding signal intensity
TKIRRRPQQPLTDFT | 33

molecular target: ScBzz1-D2; experiment: as above
Method: as §1

Binder | SPOT peptide array binding signal intensity
TKIRRRPQQPLTDFT | 18

molecular target: ScCyk3; experiment: as above
Method: as §1

Binder | SPOT peptide array binding signal intensity
TKIRRRPQQPLTDFT | 38

molecular target: ScFus1; experiment: as above
Method: as §1

Binder | SPOT peptide array binding signal intensity
TKIRRRPQQPLTDFT | 44

molecular target: ScHof1; experiment: as above
Method: as §1

Binder | SPOT peptide array binding signal intensity
TKIRRRPQQPLTDFT | ≤ 0

molecular target: ScHse1; experiment: as above
Method: as §1

Binder | SPOT peptide array binding signal intensity
TKIRRRPQQPLTDFT | 281

molecular target: ScLsb1; experiment: as above
Method: as §1

Binder | SPOT peptide array binding signal intensity
TKIRRRPQQPLTDFT | 4.75

molecular target: ScLsb2; experiment: as above
Method: as §1

Binder | SPOT peptide array binding signal intensity
TKIRRRPQQPLTDFT | 1

molecular target: ScLsb3; experiment: as above
Method: as §1

Binder | SPOT peptide array binding signal intensity
TKIRRRPQQPLTDFT | 115

molecular target: ScLsb4; experiment: as above
Method: as §1

Binder | SPOT peptide array binding signal intensity
TKIRRRPQQPLTDFT | 15

molecular target: ScMyo3; experiment: as above
Method: as §1

Binder | SPOT peptide array binding signal intensity
TKIRRRPQQPLTDFT | 1

molecular target: ScMyo5; experiment: as above
Method: as §1

Binder | SPOT peptide array binding signal intensity
TKIRRRPQQPLTDFT | 2

molecular target: ScNbp2; experiment: as above
Method: as §1

Binder | SPOT peptide array binding signal intensity
TKIRRRPQQPLTDFT | 93

molecular target: ScPex13; experiment: as above
Method: as §1

Binder | SPOT peptide array binding signal intensity
TKIRRRPQQPLTDFT | 6.75

molecular target: ScRvs167; experiment: as above
Method: as §1

Binder | SPOT peptide array binding signal intensity
TKIRRRPQQPLTDFT | 14

molecular target: ScSho1; experiment: as above
Method: as §1

Binder | SPOT peptide array binding signal intensity
TKIRRRPQQPLTDFT | 148

molecular target: ScSla1-D1-D2; experiment: as above
Method: as §1

Binder | SPOT peptide array binding signal intensity
TKIRRRPQQPLTDFT | 240

molecular target: ScSla1-D3; experiment: as above
Method: as §1

Binder | SPOT peptide array binding signal intensity
TKIRRRPQQPLTDFT | 38.5

molecular target: SpAbp1-D1; experiment: as above
Method: as §1

Binder | SPOT peptide array binding signal intensity
TKIRRRPQQPLTDFT | 94

molecular target: SpBbc1; experiment: as above
Method: as §1

Binder | SPOT peptide array binding signal intensity
TKIRRRPQQPLTDFT | 5.75

molecular target: SpBzz1-D1; experiment: as above
Method: as §1

Binder | SPOT peptide array binding signal intensity
TKIRRRPQQPLTDFT | 253
